Test results from PubChem BioAssay AID756 (University of Pittsburgh Molecular Library Screening Center, 2007).
The list shows a part of the results. Unmarked numbers belong to inactive results.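 How the source made its calls: active means both duplicate runs show 50% or greater inhibition; inconclusive means only one duplicate run shows over 50% inhibition; inactive means both runs show under 50% inhibition.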

Assay: compound interference with Plk1 assay readout, artefact control for Plk1 kinase inhibitor project, biochemical, TR-FRET, compound added post-reaction (AID 756);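 further: 0% = DMSO max control and 100% = H-89 min control inhibited reaction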
Details: at 10 µM, hits give high values
Work on C[N+]1(CCNC(=O)/C=N/O)CCCCC1 yielded an inhibition (interference) of -46.6%.
COc1ccc(-c2nc(CS(=O)CC(=O)NCc3cccnc3)c(C)o2)cc1OC (stereo unspecified) showed an inhibition (interference) of -52.6%.
O=C(Nc1cccc(F)c1)c1ccc(S(=O)(=O)N2CCCC2)cc1 showed an inhibition (interference) of -44.8%.
With CC1CSc2nnc(CCc3ccccc3)n21 (stereo unspecified) the inhibition (interference) was -58.9%.
With CC1CN(c2cc(=O)n(Cc3ccc(F)cc3)c(=O)[nH]2)CC(C)O1 (stereo unspecified) the inhibition (interference) was -49.5%.
Cc1ccnc(N2C(=O)c3ccccc3C2Nc2ccc3c(c2)OCCO3)c1 (stereo unspecified) gave an inhibition (interference) of -50.1%.
